SMILES strings stand for the structures. Values joined by “and” are separate entries in the source; they are usually repeats but may differ in a detail not shown here. Equal values may be shown once. Results filed as inconclusive are left out. Values without a mark were called inactive. Active and inactive are the calls of the source. The call rests on the fitted dose curve; in most records, active means well fitted inhibition curve with a large enough effect; inconclusive means small, poorly fitted or top-dose-only effect; inactive means flat fitted curve, though single readings scatter. Non-standard residues stand in square brackets, D forms with d. Residues, ends and D or L forms follow the SMILES beside them. *: point of attachment. Sta = CC(C)C[C@H](N)[C@@H](O)CC(=O)O; Isovaleryl = CC(C)CC(=O)*

Potency, max response and outcome data for 15 molecules are collected here from PubChem BioAssay (NCATS).

The subject of experiment [1] is W2. The experiment is described as follows: qHTS profiling for inhibitors of Plasmodium falciparum proliferation (AID 504749). Further: potency means the concentration at half of the fitted maximal effect. As to conditions: P. falciparum in erythrocytes, SYBR Green DNA, 72 h; series mostly up to 28.7 µM. In a few lines: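 Fluorescence of SYBR Green-bound parasite DNA, read at 485/535 nm, served as the growth measure. Infected erythrocytes were cultured with compound 72 h; artemisinin (0.29 uM) and DMSO wells defined the normalization range.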
A general note: qHTS replaces the single test concentration by a dilution series.

Experiment [2] concerns CRL-7250. The experiment is described as follows: Cytotoxic Profiling of Annotated Libraries Using Quantitative High-Throughput Screening (AID 1296008). Further: potency means the concentration at half of the fitted maximal effect. On max response: on the % scale 0 is the no-effect control and ±100 the full control effect. As to conditions: Five cell lines viability, CellTiter-Glo ATP luminescence, 48-72 h; max response: active compounds read low. In a few lines: (§1)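 Compounds were pin-transferred onto cells and incubated 48 or 72 hr at 37 degree Celsius, 95% humidity. CellTiter-Glo was added, plates sat 10 min at room temperature, then ATP-coupled luminescence was imaged as the viability read-out.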
On the technique in general: Cellular ATP, detected with luciferase, serves as a proxy for viable cell number.

For experiment [3], the system named is HEK293. The description is as above. The note with it: Five cell lines viability, CellTiter-Glo ATP luminescence, 48-72 h; max response: active compounds read low. In a few lines:
as §1

In experiment [4] the test system is HaCat. The description is as above. As to conditions: Five cell lines viability, CellTiter-Glo ATP luminescence, 48-72 h; max response: active compounds read low. In short, it runs like this:
as §1

The subject of experiment [5] is NIH3T3. Described as above. As to conditions: Five cell lines viability, CellTiter-Glo ATP luminescence, 48-72 h; max response: active compounds read low. In short, it runs like this:
as §1

For experiment [6], the system named is HACAT. Briefly: qHTS assay to identify novel small-molecules to repurpose for Merkel cell carcinoma treatment (AID 1296009). The note with it: MCC and control cell lines, CellTiter-Glo viability, 72 h; at 44.8 µM (top of the series) unless noted. In short, it runs like this:
(§2)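 Luminescence from CellTiter-Glo, read 10 min after addition at room temperature, reported viability following a 72 hr, 37 degree celsius treatment with NPC or MIPE compounds in titration; values normalized to plate controls.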

In experiment [7] the test system is MCC-13. The experiment is described as above. The note with it: MCC and control cell lines, CellTiter-Glo viability, 72 h; series mostly up to 46 µM. In a few lines: as §2
For experiment [8], the system named is MCC-26. Described as above. The note with it: MCC and control cell lines, CellTiter-Glo viability, 72 h; series mostly up to 46 µM. In a few lines:
as §2

Experiment [9] relates to KB-3-1. Briefly: Cytotoxic Profiling of Annotated Libraries Using Quantitative High-Throughput Screening (AID 1296008). Further: potency means the concentration at half of the fitted maximal effect. On max response: on the % scale 0 is the no-effect control and ±100 the full control effect. The note with it: Five cell lines viability, CellTiter-Glo ATP luminescence, 48-72 h; max response: active compounds read low. In a few lines: as §1
Further: nearly all actives have a fitted effect of over 60% in size.

As for `CC(C)(S)[C@@H](N)C(=O)O`, the Potency entry in [1], in experiment [7] and in experiment [8] was “inactive” throughout. Also, the max response is 1.05% in experiment [2] and 2.4% in experiment [3]. Further, the outcome in experiment [4], in experiment [5] and in [6] was inactive.
Regarding `CCc1nc(N)nc(N)c1-c1ccc(Cl)cc1`, the max response is -18.3% in experiment [2] and 3.72% in experiment [4]. Further, the Potency in experiment [3] was 6.68 µM (active) and 18.7 µM (active); in experiment [5], 8.41 µM (active) and 9.35 µM (active). The Potency entry in experiment [8] is “inactive”.
Take `O=c1cc(N2CCOCC2)oc2c(-c3ccccc3)cccc12`: the Potency result in [7] and in [8] was “inactive” throughout.
Consider `O=C(O)c1cn(-c2ccc(F)cc2)c2cc(N3CCNCC3)c(F)cc2c1=O`, for which, in experiment [1], the Potency was 10.7 µM (active). The max response was 3.53% and 1.39% in experiment [2]; -4.73% in [3]; -14.9% in experiment [4]; -0.0226% and -6.36% in [5]. The Potency result in experiment [7] and in experiment [8] was “inactive” throughout.
As for `Cc1c(OCC(F)(F)F)ccnc1CS(=O)c1nc2ccccc2[nH]1` (centres undefined), the max response was -8.7% and 2.17% in experiment [2]; 3.36% in experiment [3]; 1.81% and 4.74% in [5]. Further, the molecule was called inactive in experiment [4] and in [6]. Further, the Potency result in experiment [7] and in experiment [8] was “inactive” each time.
For `CCCCC(CC)COC(=O)C(C#N)=C(c1ccccc1)c1ccccc1` (centres undefined), the Potency in experiment [1] is 6.75 µM (active); in experiment [3], 18.8 µM (active). For the same molecule, the max response is -0.998% in experiment [4] and -1.9% in [5]. Besides, the molecule was called inactive in experiment [4], in experiment [9], in experiment [5] and in experiment [6]. In addition, the Potency entry in experiment [7] and in experiment [8] was “inactive” each time.
For the molecule `C=CCc1cc(OC)c(O)c(C(=O)NCCO)c1`, the Potency entry in experiment [1], in experiment [7] and in [8] was “inactive” in each case. Also, the max response in experiment [3] was -0.342%; in [4], -2.64%; in [5], -1.28% and -4.54%. The molecule was classed as inactive in experiment [4] and in experiment [6].
In the case of `O=C(O)c1cc(=O)c2c(OCC(O)COc3cccc4oc(C(=O)O)cc(=O)c34)cccc2o1`, the Potency result in experiment [1] was “inactive”.
On to `NC(=NCc1ccccc1)NC(=O)c1nc(Cl)c(N)nc1N`, for which the max response in experiment [3] is -5.25%; in experiment [9], -6.74%; in [5], 3.69%. Besides, the outcome in experiment [4] and in experiment [6] was “inactive; activator” each time. Moreover, the Potency entry in experiment [7] and in experiment [8] was “inactive” throughout.
Regarding `CCCc1cc(=O)[nH]c(=S)[nH]1`, the Potency result in experiment [1], in [7] and in [8] was “inactive” in each case. The max response is 1.74% and -1.3% in experiment [2]; 2.66% in [3]; 0.476% in [9]. In addition, in experiment [9], the outcome was inactive. Besides, the outcome in experiment [5] was “inactive; activator”.
Turning to `Cc1cc(O)c2c(c1)C(=O)c1cc(O)cc(O)c1C2=O`, the molecule was called inactive in experiment [2]. Further, the results for the max response in experiment [4], in experiment [9] and in experiment [5] were -5.49%, -3.32% and 0.664%, respectively. Also, the Potency entry in experiment [7] and in [8] was “inactive” throughout.
Regarding `CN(C)C(=O)[C@H](O)[C@H](Cc1ccccc1)NC(=O)c1cc2cc(Cl)ccc2[nH]1`, the outcome in experiment [2], in experiment [4], in experiment [5] and in experiment [6] was inactive. The max response in experiment [4] was -6.71%; in experiment [5] it was -4.58%. The Potency result in experiment [7] was “inactive”.
For `CC(C)c1nc(CN(C)C(=O)N[C@H](C(=O)N[C@@H](Cc2ccccc2)C[C@H](O)[C@H](Cc2ccccc2)NC(=O)OCc2cncs2)C(C)C)cs1`, the max response in experiment [2] was -16.9% and 0.649% and -2.4%; in experiment [4] it was -41.4% and 3.85%; in [9] it was -5.85% and -8.86% and 1.74%; in experiment [5] it was -19.1% and 3.76%. The result in [4], in [5] and in experiment [6] was inactive. The Potency result in experiment [7] and in experiment [8] was “inactive” in each case.
On to `O=C1c2ccccc2-c2n[nH]c3cccc1c23`, for which, in experiment [9], the max response was -0.484%. For the same molecule, the Potency entry in experiment [7] and in experiment [8] was “inactive” in each case.
On to `CC(C)CC(=O)N[C@H](C(=O)N[C@H](C(=O)N[C@@H](CC(C)C)[C@@H](O)CC(=O)N[C@@H](C)C(=O)N[C@@H](CC(C)C)[C@@H](O)CC(=O)O)C(C)C)C(C)C` (Isovaleryl-VV[Sta]A[Sta]-OH), for which the max response was 0.655% in experiment [2]; -5.42% in experiment [3]; 15.7% and 7.23% in [9]; 0.118% in experiment [5]. Moreover, the Potency entry in [7] and in experiment [8] was “inactive” each time.
